Assay results: PubChem BioAssay (NCATS)
Where “and” joins values, the source holds several entries; their conditions need not be identical. Equal values may be shown once. Results filed as inconclusive are left out. Where a structure was tested more than once in an assay, its records may differ in their call. Calls of active or inactive are those of the source. The call rests on the fitted dose curve; in most records, active means well fitted cell-killing curve with a large enough effect; inconclusive means small, poorly fitted or top-dose-only effect, or effect the other way; inactive means no such curve, though single readings can be large or run the other way.

Assay: Viability qHTS for spleen associated tyrosine kinase inhibitor (SYKi) drug resistant MV4-11 cells (AID 1963824); further: nearly all actives have a fitted effect of over 35% in size
Conditions: SYKi-resistant MV4-11 viability, CellTiter-Glo, 72 h; series mostly up to 45 µM; viability, % of control: at the top concentration
Source text: Department of Medicine, Hematology/Oncology
University Hospital Frankfurt, Germany.
Trials have shown promising clinical activity of the selective SYK inhibitor entospletinib in patients with high expressing HOXA9/MEIS1 acute leukemias. As the development of resistance mechanisms is a common problem in the use of targeted drugs, we performed a chemical library screen to identify drug sensitivities in SYK inhibitor resistant AML cells. […] Glucocorticoids are potent immunosuppressants which work in part by inhibiting the transcription of cytokine genes.
Described herein is a viability screen to look for activity in the SYK inhibitor drug resistant cell line against four NCATS compound libraries (MIPE 5.0, NPC, NPACT, and Kinase) totaling 11372 compounds. Active hits were reacquired for confirmation and further secondary assay testing.
SEQUENCE No. (e.g., 1, 2, 3, etc.); […] (e.g., Cells, Incubation, Reagent, etc.); VALUE; DESCRIPTION.
1; Media; 2uL; white, solid-bottom Corning assay plate.
2; Compounds; 23nL; Echo acoustic dispenser.
3; Cell; 5uL; 500 cells per well.
4: Incubation; 72hr; 37 C, 5% CO2, 95% humidity.
5; Reagent; 3uL; CellTiter-Glo reagent (Promega).
6; Incubation; 10min; room temperature.
7; Detection; Luminescence; ViewLux plate reader (PerkinElmer).
NOTES (numbers refer to Sequence numbers above
1. Quantitative high-throughput screening (qHTS) of small molecule compounds was conducted on drug resistant SYKi MV4-11 cell line.
2. Twenty-three nanoliter of small molecule compounds were added to each assay plates using the Echo acoustic dispenser (Beckman Coulter).
3. Cells were seeded into the assay plates at a final density of 500 cells in 5uL of media per well using the Multidrop Combi dispenser.
4. Plates were covered with stainless steel gasketed lids and incubated for 72 hours at standard cell culture conditions.
5. Viability was assessed by adding 3uL of CellTiter-Glo detection reagent (Promega).
6. Plates were covered with gasket lids and incubated for 10 minutes at room temperature.
7. Luminescence was measured on a ViewLux plate reader (PerkinElmer).
Potency means the concentration at half of the fitted maximal effect.

Row | Compound | viability, % of control | Potency
1 | COc1cc(/C=C/C(=O)O[C@@H]2O[C@H](CO)[C@@H](O)[C@H](O)[C@H]2O)ccc1O | 94.4% (inactive) | 
2 | Cn1c(NCCN(CCO)CCCc2ccc([N+](=O)[O-])cc2)cc(=O)n(C)c1=O |  | inactive
3 | COc1ccc(C[C@H]2COC(=O)[C@@H]2Cc2ccc(O[C@@H]3O[C@H](CO)[C@@H](O)[C@H](O)[C@H]3O)c(OC)c2)cc1OC |  | 1.42 µM (active)
4 | C/C=C(\C)C(=O)O[C@@H]1[C@@H](C)[C@]2(O)[C@@H]3C=C(C)C(=O)[C@H]3CC(CO)=C[C@H]2C2C(C)(C)[C@@]21OC(=O)C(C)CC (stereo not given in full) |  | 0.448 µM (active)
5 | O=C(/C=C/c1ccc(O)c(O)c1)OC[C@H]1O[C@@H](OC2CCCCC2O)[C@H](O)[C@@H](O)[C@@H]1O (stereo not given in full) | 107% [at 17.3 µM] (inactive) | 
6 | COC(=O)C1=C(C)NC(C)=C(C(=O)OCC(C)C)C1c1ccccc1[N+](=O)[O-] (stereo not given) |  | 10.6 µM (active)
7 | Cc1ccc(-c2nn(C(C)(C)CNC(=O)c3ccncc3)c3ncnc(N)c23)cc1 |  | 6.61 µM (active)
8 | C[C@]12C=CC(=O)C=C1CC[C@@H]1[C@@H]2[C@@H](O)C[C@@]2(C)[C@H]1CC[C@]2(O)C(=O)CO | 53.1% (inactive) | 
9 | Cc1ccc2c(Br)cc(Br)c(O)c2n1 |  | 11.9 µM (active)
10 | CN(N=O)C(=O)N[C@@H]1[C@@H](O)[C@H](O)[C@@H](CO)O[C@@H]1O |  | inactive
11 | Nc1c(CC(=O)O)cccc1C(=O)c1ccc(Br)cc1 | 73.7% (inactive) | 
12 | CCn1c2ccccc2c2cc(Nc3ccnc(NCCCN4CCOCC4)n3)ccc21 |  | 2.59 µM (active)
13 | O=C(C1=CCN2c3c(cccc31)OC[C@H]2CN1CCOCC1)c1cccc2ccccc12 |  | 18.4 µM (active)
14 | O=P(O)(O)C(O)(Cn1ccnc1)P(=O)(O)O | 89.7% [at 4.97 µM] (inactive) | 
15 | Cc1c(-c2ccnc(Nc3cc(Br)cc(C(F)(F)F)c3)n2)sc(=O)n1C | 79.7% (inactive) | 
16 | COCCN1CCN(Cc2ccc(-c3n[nH]c4c3C(=O)c3c(NC(=O)NN5CCOCC5)cccc3-4)cc2)CC1 |  | 0.0209 µM (active)
17 | Clc1cccc(Cl)c1NC1=NCCN1 | 93.4% (inactive) | 
18 | C[C@@H]1O[C@@H](O[C@H]2[C@H](OC(=O)[C@]34CCC(C)(C)C[C@H]3C3=CCC5[C@@]6(C)C[C@H](O)[C@H](O[C@@H]7O[C@H](CO)[C@@H](O)[C@H](O)[C@H]7O)[C@@](C)(CO)C6[C@H](O)C[C@@]5(C)[C@]3(C)C[C@H]4O)OC[C@H](O)[C@@H]2O)[C@H](O)[C@H](O)[C@H]1O[C@@H]1OC[C@@H](O)[C@H](O[C@H]2OC[C@](O)(CO)[C@H]2O)[C@H]1O (stereo not given in full) | 104% [at 9.25 µM] (inactive) | 
19 | CC1NC(=O)CNC(=O)C(C(C)C)NC(=O)C2CCCN2C(=O)C(C(C)C)NC(=O)C(Cc2c[nH]c3ccccc23)NC1=O (stereo not given) | 95.4% [at 17.3 µM] (inactive) | 
20 | O=C(NC(Cc1cc(=O)[nH]c2ccccc12)C(=O)O)c1ccc(Cl)cc1 (stereo not given) |  | inactive

Row | Compound | viability, % of control | Potency
21 | COc1cncc(C#Cc2ccccn2)c1 | 76.6% (inactive) | 
22 | Nc1nc(Nc2ccc3c(c2)CCC(N2CCCC2)CC3)nn1-c1cc2c(nn1)-c1ccccc1CCC2 (stereo not given) |  | 0.366 µM (active)
23 | CCO[C@@H]1OC(=O)C[C@@H]1NC(=O)[C@@H]1CCCN2C(=O)CC[C@H](NC(=O)c3nccc4ccccc34)C(=O)N12 | 119% (inactive) | 
24 | C=C1[C@H](OC(C)=O)[C@H]2[C@@H](OC(=O)c3ccccc3)[C@@H](C)C[C@]2(O)[C@@H](OC(C)=O)[C@H](C)/C=C/C(C)(C)C(=O)[C@H](OC(C)=O)[C@H]1OC(C)=O | 74.4% [at 17.3 µM] (inactive) | 
25 | OC[C@H]1O[C@@H](OCCc2ccc(O)cc2)[C@H](O)[C@@H](O)[C@H]1O | 78.7% (inactive) | 
26 | O=C(c1ccc(F)c(F)c1Nc1ccc(I)cc1F)N1CC(O)([C@@H]2CCCCN2)C1 |  | 231 nM (active) and 296 nM (active)
27 | COc1ccc(CCc2nc3cc(-c4c(C)noc4C)ccc3n2C[C@H](C)N2CCOCC2)cc1Cl |  | 5.8 µM (active)
28 | CC(C)(C)c1cnc(CSc2cnc(NC(=O)C3CCNCC3)s2)o1 |  | 0.332 µM (active)
29 | C=C1CC[C@H]2[C@@](C)(CCC[C@@]2(C)C(=O)O)[C@@H]1CCC(C)CCO (stereo not given in full) | 74.2% (inactive) | 
30 | C[C@]12C=CC(=O)C=C1CC[C@@H]1[C@@H]2C(=O)C[C@@]2(C)[C@H]1CC[C@]2(O)C(=O)CO |  | inactive
31 | CC(C)=CCC[C@](C)(O[C@@H]1O[C@H](CO[C@@H]2O[C@H](CO)[C@@H](O)[C@H](O)[C@H]2O)[C@@H](O)[C@H](O)[C@H]1O)C1CC[C@]2(C)[C@@H]1[C@H](O)CC1[C@@]3(C)CC[C@H](O[C@@H]4O[C@H](CO)[C@@H](O)[C@H](O)[C@H]4O[C@@H]4O[C@H](CO)[C@@H](O)[C@H](O)[C@H]4O)C(C)(C)[C@@H]3CC[C@]12C (stereo not given in full) | 69.6% [at 9.25 µM] (inactive) | 
32 | COc1cc(N(C)CCN(C)C)c(N)cc1Nc1nccc(-c2cn(C)c3ccccc23)n1 |  | 10.3 µM (active)
33 | O=c1cc(N2CCOCC2)oc2c(-c3ccccc3)cccc12 |  | inactive and 9.34 µM (active)
34 | C=CC(C)(O)CC/C=C(\C)C(=O)OC1C(O)C(CO)OC(OC(=O)C23CCC(C)(C)CC2C2=CCC4C5(C)CCC(OC6OC(COC7OCC(OC(C)=O)C(O)C7OC7OC(COC(C)=O)C(O)C(O)C7OC(C)=O)C(O)C(O)C6OC6OCC(O)C(O)C6O)C(C)(C)C5CCC4(C)C2(C)C(O)C3O)C1OC1OCC(OC2OCC(O)C(OC3OCC(O)C(O)C3O)C2O)C(O)C1O (stereo not given) |  | 1.78 µM (active)
35 | C[C@]12CCC(=O)C=C1CC[C@H]1[C@@H]3CC[C@](O)(C(=O)CO)[C@@]3(C)C[C@H](O)[C@@]12F | 75.5% (inactive) | 
36 | COC(=O)CC[C@H](NC(=O)[C@H](CC(C)C)NC(=O)OCc1ccccc1)C(=O)N[C@@H](Cc1cnc[nH]1)C(=O)N[C@@H](CC(=O)OC)C(=O)CF | 91.2% [at 9.25 µM] (inactive) | 
37 | CC(C)(C)c1ccc(S(=O)(=O)Nc2ccc(-n3ccnc3)cc2)cc1 |  | 10.3 µM (active)
38 | Cc1noc2c1-c1ccccc1C(c1ccc(Cl)cc1)=N[C@H]2CC(N)=O |  | 0.332 µM (active)
39 | C=C(C(=O)O)[C@@H]1CC=C2CCC[C@H](C)[C@@]2(C)C1 | 72.7% (inactive) | 
40 | CCOc1cc(CC(=O)NC(CC(C)C)c2ccccc2N2CCCCC2)ccc1C(=O)O (stereo not given) | 71.5% (inactive) | 
